Results: PubChem BioAssay (NCI)
The panel holds about 79,000 compounds, 15% with a hit somewhere; the sample as a whole holds those more often. Active and inactive are the calls of the source. Rule as the data show it: active = growth inhibition above about 70%; inactive = the rest.

Experiment: NCI Yeast Anticancer Drug Screen. Data for the bub3 strain (AID 167)
Details: S. cerevisiae bub3 mutant strain, at 5.0 µM (retest, dose inferred, filed as 0.5), hits give high values
Summary of the method: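 Part of a panel of yeast mutants defective in DNA damage repair or cell cycle regulation. Each strain is grown with compound, and inhibition is calculated relative to solvent-treated cultures.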
In the case of O=C1C(Cl)=C(N2C(=O)CCC2=O)C(=O)c2ccccc21, the growth inhibition is reported as 100% (active). In the case of Clc1ccc(CN2COc3c(cc(Cl)c4cccnc34)C2)cc1Cl, the growth inhibition is reported as 3% (inactive). For Cc1cc(C)c2c(c1)sc1nncn12, the growth inhibition was 70% (active). In the case of O=[N+]([O-])C1=Cc2ccccc2S(=O)(=O)CC1, the growth inhibition is reported as -24% (inactive). In the case of O=C1CNCCCN2CCN(CCCNCC(=O)Nc3ccc(cc3)S(=O)(=O)c3ccc(cc3)NC(=O)CNCCCN3CCN(CCCNCC(=O)Nc4ccc(cc4)S(=O)(=O)c4ccc(cc4)N1)CC3)CC2, the growth inhibition is reported as -3% (inactive). With O=C(Nc1ccccc1-c1nn(CN2CCNCC2)c(=S)n(CN2CCNCC2)c1=O)C(F)(F)F the growth inhibition was 1% (inactive). For O=[N+]([O-])c1ccc(/C(=C\c2ccccc2)Cn2ccnc2)cc1, the growth inhibition was 78% (active). For CC1CCC(NCCOC(=O)c2ccc([N+](=O)[O-])cc2)CC1 (stereo unspecified), the growth inhibition was -8% (inactive). In the case of Oc1cc(F)ccc1-c1ccc(F)cc1, the growth inhibition is reported as -12% (inactive). For CN(C)C(=O)/N=c1\ss/c(=N\C(=S)N(C)C)n1-c1ccccc1, the growth inhibition was -8% (inactive). For CCOc1c(N=Nc2ccccc2OC)c(-c2ccccc2)nn1C(N)=S, the growth inhibition was -1% (inactive). In the case of CS(C)=O.[Cl-].[Cl-].[NH-]CC(O)CN(Cc1ccccc1)CC(O)CN.[Pt] (stereo unspecified), the growth inhibition is reported as -19% (inactive). For Clc1ccc(C2=CCN3CC=C(c4ccc(Cl)cc4)C23)cc1, the growth inhibition was 17% (inactive). In the case of O=C1CC(O)C=C1Nc1ccc(Cl)cc1 (stereo unspecified), the growth inhibition is reported as -9% (inactive). For COc1cc(NCCCCCNC(C)C)c2ncc(C)c(C)c2c1, the growth inhibition was 3% (inactive). In the case of Cc1ccc(C(c2ccc(N(C)C)cc2)c2ccc(N(C)C)cc2)cc1, the growth inhibition is reported as 98% (active).
